High-throughput results as filed in PubChem.
Most compounds without a hit are left out; they make up all but 19% or so of the library.
DT40 TDP1 no CPT: qHTS for Inhibitors of human tyrosyl-DNA phosphodiesterase 1 (TDP1): qHTS in cells in absence of CPT; Potency, µM (highest dose often 46.2 µM), for inactives: at the top dose activity change, negative = growth inhibition, usual class: inhibitors; DT40 Tdp1-/- hTDP1 cells, no CPT, ATP luminescence, 48 h; actives 15% (n = 420,000); further: nearly all actives have a fitted effect of over 55% in size
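Readout: luminescence from CellTiter-Glo after 30 min in the dark at RT. Cells: DT40 Tdp1-/- with stable hTDP1, 400/well. Exposure: compounds alone, ≥48 hr, 37 °C.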
DT40 TDP1 CPT: DT40-hTDP1 cell growth loss with CPT | chicken DT40 Tdp1-/-;hTDP1 cells + 20 nM CPT, ATP luminescence, 48 h | Potency, µM (highest dose often 46.2 µM), for the others: at the top dose activity change, negative = growth inhibition, usual class: inhibitors | actives 12% (n = 420,000) | AID 686979; further: nearly all actives have a fitted effect of over 55% in size
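Chicken DT40 Tdp1-/- cells complemented with human TDP1, 400 cells/well, exposed to compounds plus 20 nM camptothecin for at least 48 h at 37 C; viability read as ATP content by CellTiter-Glo luminescence.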
KB-3-1 tox: kills parental KB-3-1 adenocarcinoma cells | Potency, µM (series often up to 46.1 µM), hits mostly cytotoxic | KB-3-1 viability, CellTiter-Glo ATP luminescence, 72 h | actives 1.4% (n = 400,000); further: nearly all actives have a fitted effect of over 60% in size
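72 h, 37 °C compound treatment of KB-3-1 parental cells; CellTiter-Glo added, 10 min, luminescence read. Data corrected against DMSO-only plates and normalized before curve fitting.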
HT1080 IDH1KD tx: HT-1080 IDH1 knockdown cell toxicity (counter line). HT-1080 IDH1 knockdown viability, ATP luminescence, 48 h. Potency, µM (titrated, usually from 46.1 µM), for the others: at the highest dose activity, negative = toxicity, actives largely listed as cytotoxic. actives 2% (n = 360,000). AID 686971;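 further: 0% = DMSO wells and -100% = cell-free medium wells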
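% activity derives from luminescence (CellTiter-Glo), normalised to DMSO and no-cell wells. HT-1080-IDH1KD cells, 750/well, had 48 h compound exposure at 37 °C.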
KB-V1 cytotox: KB-V1 MDR subline cytotoxicity. KB-V1 MDR cells viability, CellTiter-Glo, 72 h. actives 3.4% (n = 400,000). Potency, µM (highest dose often 46.1 µM), usual class: cytotoxic; further: nearly all actives have a fitted effect of over 60% in size
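qHTS viability screen in drug-selected KB-V1 MDR cells: 72 h compound treatment at 37 degrees C, ATP luminescence end point.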
HT1080NT lethal: kills 2HG-producing HT-1080-NT fibrosarcoma cells. HT-1080-NT fibrosarcoma viability, CellTiter-Glo ATP luminescence, 48 h. Potency, µM (highest dose often 46.1 µM), for inactives: at the top dose activity, negative = less viability, usual class: cytotoxic. actives 1.6% (n = 360,000);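 further: NT is the 2HG producing partner of a matched IDH1 knockdown line; 0% = DMSO-treated cells and -100% = media-only wells without cells; nearly all actives have a fitted effect of over 55% in size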
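Fibrosarcoma NT cells, 750 per well in 5% FBS RPMI, were exposed to compound for 48 hours. Viability: CellTiter-Glo luminescence.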
* = called active by the depositor; i = inactive; ? = inconclusive; . = not tested or not shown; [ ] = remark or other dose. The call rests on the fitted dose curve; in most records, active means well fitted curve in the direction sought with a large enough effect; inconclusive means small, poorly fitted or top-dose-only effect, or another doubt; inactive means no such curve, though single readings can be large; an effect the other way counts as inactive or inconclusive. Unless noted, on the % scale 0 is the no-effect control and ±100 the full control effect; potency means the concentration at half of the fitted maximal effect.

SMILES	DT40 TDP1 no CPT	DT40 TDP1 CPT	KB-3-1 tox	HT1080 IDH1KD tx	KB-V1 cytotox	HT1080NT lethal
COc1ccc(CN2C(=O)c3oc4ccccc4c(=O)c3C2c2ccc(O)cc2)cc1 (configuration not stated)	-20%	16%	i	.	i	.
CCOc1ccccc1-c1c2cc(O)c(=O)cc-2oc2cc(O)c(O)cc12	?	23µM*	?	?	i	?
COc1ccc2c(c1)N(C(=O)CSc1n[nH]c(C)n1)C(C)(C)C=C2C	-6%	-6%	i	2%	i	2%
CC1CCc2nc(NC(=O)C3COc4ccccc4O3)sc2C1 (configuration not stated)	21µM*	16µM*	i	4%	i	-17%
Cc1ccc(C(=O)Nc2ccc(C(=O)O)cc2)cc1S(=O)(=O)NCc1ccccc1	7%	12%	i	3%	i	8%
COc1ccc(OC(C)C(=O)Nc2ccc([N+](=O)[O-])cc2)cc1 (configuration not stated)	21µM*	?	i	-22%	?	-18%
CCOc1ccccc1/C=N/n1c(C2CCCCC2)n[nH]c1=S	-1%	-21%	i	4%	i	3%
Nc1c(S(=O)(=O)c2ccccc2)c2nc3ccccc3nc2n1Cc1ccco1	?	18µM*	?	-17%	23µM*	-27%
Cc1ccc(NC2CCCN(C(=O)c3ccc(-n4ccnc4)cc3)C2)cc1C (configuration not stated)	-26%	-16%	i	-10%	i	-8%
COc1cc(CCC(=O)Nc2c(C(=O)N3CCN(c4ccccc4)CC3)oc3ccccc23)on1	16µM*	?	i	-4%	i	2%
C#CCNC(=O)C[C@@H]1C[C@@]2(C(=O)OC)CCCCC=C2N(CCc2ccc(OC)c(OC)c2)C1=O	?	?	i	23%	?	19%
CCOc1cc(/C=N/NC(=O)c2cc(C)n(-c3ccc(F)cc3)c2C)ccc1O	21µM*	16µM*	?	-12%	i	24%
COCCCn1c(SCC(=O)N2CCCC(C)C2)nnc1-c1ccco1 (configuration not stated)	0%	-5%	i	2%	?	19%
O=C(CCn1cccn1)N1CCCC(N2CCN(c3cccc(C(F)(F)F)c3)CC2)C1 (configuration not stated)	15µM*	?	.	4%	.	1%
COc1ccc(NC(=O)CSc2nnc(NC(=O)NC3CCCCC3)s2)cc1OC	?	?	i	.	i	.
COc1cccc(NC(=O)CSc2nc3n[nH]c(C)c3c(=N)n2-c2cccc(OC)c2)c1	21µM*	23µM*	i	-10%[9.24 µM]	i	?
NC(=S)NN=C1c2cc(OCCN3CCOCC3)ccc2-c2ccc(OCCN3CCOCC3)cc21	16µM*	16µM*	23µM*	?	?	?
CN(C)c1ccc(/C=C/c2ccnc3ccc(F)cc23)cc1	14µM*	13µM*	i	.	i	.
COc1ccc(CN2CCC[C@]3(N[C@H](c4ccccc4)[C@@H]4C(=O)N(Cc5ccccc5)C(=O)[C@@H]43)C2=O)cc1	18µM*	?	i	16%	i	-1%
Brc1ccc(C=Nc2ccc(Nc3ccccc3)cc2)s1	16µM*	?	i	2%	i	6%
CCOC(=O)c1c(CN2CCC(C)CC2)oc2ccc(OC)cc12	?	23µM*	i	-6%	?	-2%
Cc1cccc(NC(=O)Nc2ccccn2)c1C	8%	-23%	i	8%	i	9%
Cc1ccc(NC(=O)COC(=O)CCOc2ccccc2C)cc1	1%	2%	i	-1%	i	2%
N#Cc1ccc(S(=O)(=O)N2CCCCC2c2cc(C(=O)NCc3ccccc3)no2)cc1 (configuration not stated)	-50%	?	i	0%	i	4%
Cc1cccc(N2CCN(C(=O)c3cnn(-c4cccc(Cl)c4C)c3C3CCNCC3)CC2)c1C	5.2µM*	3.7µM*	.	.	.	.
SMILES	DT40 TDP1 no CPT	DT40 TDP1 CPT	KB-3-1 tox	HT1080 IDH1KD tx	KB-V1 cytotox	HT1080NT lethal
O=C(CCn1c(=O)c2cccn2c2cccnc21)N1CCN(c2cccc(Cl)c2)CC1	15µM*	18µM*	?	5%	i	3%
Cc1onc(-c2c(Cl)cccc2Cl)c1C(=O)NCCc1ccncc1	-14%	1%	.	8%	.	-7%
COc1cccc(-c2cnc(C(O)c3ccc(C)cc3C)[nH]2)c1 (configuration not stated)	?	?	i	-11%	i	3%
Cc1ccccc1S(=O)(=O)N1C[C@@H]2C(C(=O)C[C@@H]3C(=O)N(C)C(=O)[C@@H]32)[C@@H]1c1ccc(Cl)cc1 (some centres not stated)	-23%	-13%	i	0%	i	0%
Cc1ccc(-c2cc3ncc4c(n3n2)-c2ccccc2OC4)cc1	-30%	-24%	i	.	i	.
CCOc1ccccc1C(=O)OCC(=O)Nc1cccc(S(=O)(=O)N2CCCC2)c1	21µM*	21µM*	i	-1%	i	-3%[9.24 µM]
COc1ccc(Cn2c(SCc3ccc(C(=O)NC4CCCCC4)cc3)nc3cccnc32)cc1	15µM*	?	i	.	?	.
CCc1nnc(NC(=O)C(=O)c2cc(C)n(-c3ccccc3)c2C)s1	-25%	-5%	i	.	i	.
Cc1ccccc1CS(=O)(=O)CC(O)CN1CCCC1=O (configuration not stated)	14%	-6%	i	2%	i	-1%
CNc1ncnc2c1ncn2[C@H]1CN(Cc2ccc(-c3ccccc3)cc2)C[C@@H](CO)O1	23µM*	?	i	4%	i	-1%
COc1cccc(Nc2ncc3nc(CCc4ccccc4)c(=O)n(CCC#N)c3n2)c1	-13%	4%	.	.	.	.
O=C(NCCCn1ccnc1)c1cc(-c2ccc3c(c2)OCO3)on1	-20%	-27%	i	-17%	i	-27%
CC(=O)OCc1cnc(C)c2oc(=O)c(C(=O)Nc3cccc(F)c3)cc12	.	.	i	.	i	.
C=CCn1c(-c2oc3nc(-c4ccccc4)cc(-c4ccccc4)c3c2N)n[nH]c1=S	?	?	i	5%	9.2µM*	3%
CCN(CC)CCCNC(=O)c1csc(Nc2cccc3ccccc23)n1	-25%	-12%	i	-11%	i	?
